Measurements reported in the supplement of paper PMC6089552.
The campaign covered roughly 3,200 compounds. About 300 (9.4%) showed activity. The sample as a whole holds a higher share of actives than the screen did.

System: A673/TR/shEF
Assay: cell viability (LOESS-normalised, relative to median of negative controls) (log2 ratio); higher = more viable cells (less compound effect), active = hit call of the paper (over 3 MAD below the median)
Conditions: treatment time: 72 h
Summary of the method: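 A673/TR/shEF Ewing sarcoma cells (1,500 per well, 384-well plates) were grown with or without doxycycline to induce EWS-FLI1 shRNA knockdown, starting 24 h before compounds. Library compounds at two or more concentrations, with DMSO controls, were added for three days. Cell viability was read by CellTiter-Glo luminescence on an Envision reader, then LOESS-corrected per plate, divided by the median of negative controls and log2-transformed. Hits were wells at least three median absolute deviations from the median of all screened wells.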

[1] = 0.103 µM, library screen: screen3, EWS-FLI1 expression: high (no doxycycline)
[2] = 0.103 µM, library screen: screen3, EWS-FLI1 expression: low (doxycycline-induced shRNA knockdown)
[3] = 0.25 µM, library screen: screen2, EWS-FLI1 expression: high (no doxycycline)
[4] = 0.25 µM, library screen: screen2, EWS-FLI1 expression: low (doxycycline-induced shRNA knockdown)
[5] = 0.308 µM, library screen: screen3, EWS-FLI1 expression: high (no doxycycline)
[6] = 0.308 µM, library screen: screen3, EWS-FLI1 expression: low (doxycycline-induced shRNA knockdown)
[7] = 0.926 µM, library screen: screen3, EWS-FLI1 expression: high (no doxycycline)
[8] = 0.926 µM, library screen: screen3, EWS-FLI1 expression: low (doxycycline-induced shRNA knockdown)
[9] = 2.5 µM, library screen: screen2, EWS-FLI1 expression: high (no doxycycline)
[10] = 2.5 µM, library screen: screen2, EWS-FLI1 expression: low (doxycycline-induced shRNA knockdown)
[11] = 2.8 µM, library screen: screen3, EWS-FLI1 expression: high (no doxycycline)
[12] = 2.8 µM, library screen: screen3, EWS-FLI1 expression: low (doxycycline-induced shRNA knockdown)
[13] = 8.3 µM, library screen: screen3, EWS-FLI1 expression: high (no doxycycline)
[14] = 8.3 µM, library screen: screen3, EWS-FLI1 expression: low (doxycycline-induced shRNA knockdown)
[15] = 25 µM, library screen: screen3, EWS-FLI1 expression: high (no doxycycline)
[16] = 25 µM, library screen: screen3, EWS-FLI1 expression: low (doxycycline-induced shRNA knockdown)
[17] = 0.25 µM, library screen: screen1, EWS-FLI1 expression: high (no doxycycline)
[18] = 0.25 µM, library screen: screen1, EWS-FLI1 expression: low (doxycycline-induced shRNA knockdown)
[19] = 2.5 µM, library screen: screen1, EWS-FLI1 expression: high (no doxycycline)
[20] = 2.5 µM, library screen: screen1, EWS-FLI1 expression: low (doxycycline-induced shRNA knockdown)

Measured: cell viability (log2)

CC1(C)C(=O)N(CCN2CCC(C(=O)c3ccc(F)cc3)CC2)c2ccccc21
inactive: [1] -0.034 | [2] 0.0315 | [3] 0.081 | [4] 0.0775 | [5] 0.05 | [6] 0.0455 | [7] 0.00913 | [8] 0.0245 | [9] 0.0771 | [10] 0.0581 | [11] -0.0171 | [12] 0.0924 | [13] -0.00458 | [14] 0.0164 | [15] 0.0894 | [16] 0.0236

O=C(c1ccc(F)cc1)C1CCN(CCn2c(=O)[nH]c3ccccc3c2=O)CC1
active: [3] -0.282 | [4] -0.245 | [9] -2.12 | [10] -2.83

COc1ccc2c(c1)CC[C@@H]1[C@@H]2CC[C@]2(C)[C@@H](NCCCCCCN3C(=O)CCC3=O)CC[C@@H]12
inactive: [3] 0.149 | [4] 0.104 | [9] 0.246 | [10] 0.108

COc1cccc2c(C)cc(=O)[nH]c12
inactive: [17] 0.0638 | [18] 0.0801 | [19] 0.144 | [20] 0.0702

C[C@@H]1CCC2[C@@H](C)[C@@H](O)O[C@@H]3OC4(C)CC[C@@H]1[C@@]23OO4 (stereo partly drawn)
inactive: [17] 0.104 | [18] 0.00583 | [19] 0.029 | [20] -0.122

CN(C)c1ccc(C=C2SC(=S)N(c3ccc(F)cc3)C2=O)cc1
inactive: [17] 0.0645 | [18] 0.154 | [19] 0.09 | [20] 0.192

C=CC(C)(C)c1c2c(c(O)c3c(=O)c4ccc(O)c(O)c4oc13)C=CC(C)(C)O2
inactive: [17] -0.0194 | [18] 0.182 | [19] -0.0746 | [20] 0.15

CC1C(=O)CC2CC1C2(C)C (stereo not drawn)
active: [17] -0.106
inactive: [18] 0.0655 | [19] 0.091 | [20] 0.103

NC(=O)c1ccccc1NC(=O)c1cc2ccccc2o1
inactive: [17] 0.112 | [18] 0.167 | [19] 0.0735 | [20] 0.103

O=C(O)CCCCCCCCCCCCC1C=CCC1 (stereo not drawn)
inactive: [17] 0.109 | [18] -0.0641 | [19] 0.133 | [20] 0.00345

CCC(C)[C@H]1O[C@]2(CC[C@@H]1C)CC1C[C@@H](C/C=C(\C)[C@@H](O[C@H]3C[C@H](OC)[C@@H](OC4C[C@H](OC)[C@@H](O)[C@H](C)O4)[C@H](C)O3)[C@@H](C)/C=C/C=C3\CO[C@@H]4[C@H](O)C(C)=C[C@@H](C(=O)O1)[C@]34O)O2.CO[C@H]1CC(O[C@H]2[C@H](C)O[C@@H](O[C@@H]3/C(C)=C/C[C@@H]4CC(C[C@]5(CC[C@H](C)[C@@H](C(C)C)O5)O4)OC(=O)[C@@H]4C=C(C)[C@@H](O)[C@H]5OC/C(=C\C=C\[C@@H]3C)[C@]54O)C[C@@H]2OC)O[C@@H](C)[C@@H]1O (stereo partly drawn)
inactive: [1] 0.062 | [2] 0.111 | [3] 0.0727 | [4] 0.0714 | [5] -0.0408 | [6] 0.0112 | [7] -0.0851 | [8] -0.0397 | [10] -0.0072
active: [9] -0.104 | [11] -0.279 | [12] -0.285 | [13] -0.239 | [14] -0.115 | [15] -3.03 | [16] -1.99

CO[C@H]1C[C@H](O[C@@H]2/C(C)=C/C[C@@H]3C[C@@H](C[C@]4(CC[C@H](C)[C@@H](C5CCCCC5)O4)O3)OC(=O)[C@@H]3C=C(C)/C(=N/O)[C@H]4OC/C(=C\C=C\[C@@H]2C)[C@]43O)O[C@@H](C)[C@@H]1O
inactive: [17] 0.0971 | [18] 0.0732 | [19] 0.0965 | [20] 0.0106

Cc1cc(=O)c2c(O)c3c(cc2o1)OC(C)(C)CC3
inactive: [17] -0.0169 | [18] 0.014 | [19] 0.0268 | [20] 0.147

CCC[C@H]1CC2=C(C[C@@H](CC)CC3=C1C(=O)OC3=O)C(=O)OC2=O
inactive: [17] 0.0818 | [18] 0.0576 | [19] 0.117 | [20] 0.0649

Cc1sc2c(=O)n3c(nc2c1C(=O)NCCc1ccccc1)CCCCC3
inactive: [17] 0.129 | [18] 0.0568 | [19] 0.167 | [20] 0.136

CC(C)CCC[C@@H](C)C1CC[C@H]2[C@@H]3CCC4=CC(=O)C=C[C@]4(C)[C@H]3CC[C@]12C (stereo partly drawn)
inactive: [17] 0.107 | [18] 0.0599 | [19] 0.105 | [20] 0.0638

c1ccc([C@@H]2CCC[C@@H]2NC2=NCCCCCCCCCCC2)cc1
inactive: [3] 0.117 | [4] 0.0677 | [9] 0.18 | [10] 0.156

CC1(C)C[C@@]23C(=O)CC[C@@H](O)C2(C)CC[C@H]13 (stereo partly drawn)
inactive: [17] 0.0615 | [18] -0.0504 | [19] 0.0572 | [20] 0.0807

COc1c(O)cc(C2Oc3c(c(O)cc(O)c3[C@H]3c4c(O)cc(O)cc4O[C@H](c4ccc(O)cc4)[C@@H]3O)C[C@H]2O)cc1O (stereo partly drawn)
inactive: [1] -0.000188 | [2] 0.0292 | [5] -0.0295 | [6] -0.00938 | [7] 0.0249 | [8] 0.0493 | [11] -0.0107 | [12] 0.0655 | [13] 0.0329 | [14] 0.11 | [15] 0.0402 | [16] 0.209
